Data reported in ChEMBL document CHEMBL3988442, “University of Dundee, Small-Polar-MMV Screening Library” (2021).
The campaign covered roughly 69,000 compounds. About 1,000 (1.4%) showed an effect of 50% or more. The list comes from a sample in which strong results are over-represented; it also holds similar structures and randomly drawn compounds.

Test system: Leishmania donovani
Experiment: Leishmania intramacrophage assay
Assay type: functional, organism-based
Parameters: scale not given: in the data most compounds retested in dose-response had high values

In the case of `CCn1nccc1CNC(=O)C1CCCO1` (stereo not drawn), the “Percent Effect” value (30.3 µM, […]) is reported as 2.08%.
For `CNc1oc(-c2ccc(OC)c(S(=O)(=O)N3CCCC3)c2)nc1C#N`, the “Percent Effect” value (30.3 µM, […]) was 16.63%.
`CC(=O)N1CCC2(CC1)CC(NS(C)(=O)=O)c1ccccc1O2` (stereo not drawn) was tested, and the “Percent Effect” value (30.3 µM, […]) was 6.966%.
`O=C(NCc1cccs1)c1nc2c(o1)CN(c1ncccn1)C2` was tested, and the “Percent Effect” value (30.3 µM, […]) was 27.75%.
In the case of `CCn1c(CC2CCN(C(=O)c3ccnn3C)CC2)n[nH]c1=O`, the “Percent Effect” value (30.3 µM, […]) is reported as 15.21%.
In the case of `Cc1csc(CNC(=O)NCC(O)c2cccc(Cl)c2)n1` (stereo not drawn), the “Percent Effect” value (30 µM, 30.03 µM) is reported as 17.1%.
With `CCCN(C(=O)c1csnn1)C1CCCN(Cc2ccccc2)C1` (stereo not drawn) the “Percent Effect” value (30.3 µM, […]) was 11.65%.
`COCCN1CCC2(CC1)CC(N1CCOCC1)c1ccc(C)cc12.O=C(O)C(F)(F)F.O=C(O)C(F)(F)F` (stereo not drawn) was tested, and the “Percent Effect” value (30.3 µM, […]) was 56.38%.
With `CC(=O)N1CCC2(CC1)CC(N1CCOCC1)c1ccc(C)cc12.O=C(O)C(F)(F)F` (stereo not drawn) the “Percent Effect” value (30.3 µM, […]) was 29.16%.
For `COCCN1CCC2(CC1)CC(N1CCOCC1)c1cc(C)ccc12.O=C(O)C(F)(F)F.O=C(O)C(F)(F)F` (stereo not drawn), the “Percent Effect” value (30.3 µM, […]) was 13.44%.
For `COc1ccc(C(=O)Nc2c(C(=O)N(C)C)nn(C)c2C)cc1`, the “Percent Effect” value (30.3 µM, […]) was 25.81%.
With `O=C1CC(c2ccsc2)c2snc(C(=O)O)c2N1` (stereo not drawn) the “Percent Effect” value (30.3 µM, […]) was 9.625%.
For `Cc1ccc(-c2nnc(SCC(=O)O)n2-c2ccc(C)cc2)cc1`, the “Percent Effect” value (30 µM, 30.03 µM) was 5.804%.
`CNc1nc(C)cc(NC2CCCN(C3Cc4ccccc4C3)C2)n1` (stereo not drawn) was tested, and the “Percent Effect” value (30.3 µM, […]) was 58.16%.
`Cc1ccc(NC2CCCN(C3Cc4ccccc4C3)C2)nn1` (stereo not drawn) was tested, and the “Percent Effect” value (30.3 µM, […]) was 23.72%.
In the case of `CNc1cc(C)nc(NC2CCCN(C3Cc4ccccc4C3)C2)n1` (stereo not drawn), the “Percent Effect” value (30.3 µM, […]) is reported as 32.54%.
For `CN1CCN(C2CCN(Cc3nnc(C(C)(C)C)o3)CC2)C1=O`, the “Percent Effect” value (30 µM) was 6.935%.
For `COc1cc(CNCCc2nc(C)cs2)cc2c1OCCO2.Cl`, the “Percent Effect” value (30 µM, 30.03 µM) was 9.472%.
For `COc1cccc(CN(C)C(C)c2ccco2)c1OCCn1ccnc1` (stereo not drawn), the “Percent Effect” value (30.3 µM, […]) was 23.12%.
With `CCCN(CC(=O)N(C)C)C(=O)c1ccc(-c2nc(C)cs2)cc1` the “Percent Effect” value (30.3 µM, […]) was 65.78%.
With `CCCN(CC(=O)NC)C(=O)c1ccc(-c2nc(C)cs2)cc1` the “Percent Effect” value (30.3 µM, […]) was 37%.
`CCN(CC(=O)N(C)C)C(=O)c1ccc(-c2nc(C)cs2)cc1` was tested, and the “Percent Effect” value (30.3 µM, […]) was -16.68%.
`Cc1cc(C2CCCN2Cc2cc(=O)n(C)c(=O)n2C)on1` (stereo not drawn) was tested, and the “Percent Effect” value (30 µM, 30.03 µM) was -11.72%.
For `COc1ccc(S(=O)(=O)NCCCc2nnc3nc(C)cc(C)n23)cc1`, the “Percent Effect” value (30.3 µM, […]) was 5.677%.
With `CC(C)n1cnnc1SCCN(C)c1ccccc1` the “Percent Effect” value (30.3 µM, […]) was -1.184%.
With `COc1ccc(-c2cc3cccn(CC(=O)N4CCOCC4)c-3n2)cc1` the “Percent Effect” value (30.3 µM, […]) was 23.65%.
For `CN(C)CCN(C)C(=O)Cn1cccc2cc(-c3ccc(F)cc3)nc1-2`, the “Percent Effect” value (30.3 µM, […]) was 78.9%.
`O=C(Cn1cccc2cc(-c3ccc(F)cc3)nc1-2)N1CCC(O)CC1` was tested, and the “Percent Effect” value (30.3 µM, […]) was 2.575%.
